Source: PubChem BioAssay (NCATS)
Inconclusive results are not listed. A call without a number means that no potency is given here. The source made the active and inactive calls. Calls follow the shape of the dose curve; as a rule, active = well fitted inhibition curve with a large enough effect; inconclusive = small, poorly fitted or top-dose-only effect; inactive = no such curve, though single readings can be large or run the other way.

Test system: Zika virus NS2B-NS3 protease (unlinked complex)
Experiment: Primary screen GU Rhodamine qHTS for Zika virus inhibitors: Unlinked NS2B-NS3 protease assay (AID 1347159); also: nearly all actives have a fitted effect of over 60% in size
Conditions: Recombinant ZIKV NS2B-NS3 protease, Rhodamine110 substrate fluorescence; series mostly up to 107 µM
Method in brief: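 In dose–response format, inhibition of unlinked protease (25 nM) was measured with 1.5 microM bis-peptide Rhodamine110 substrate. Aprotinin served as the intraplate control.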
Potency is read from the fitted curve at half-maximal effect.

SMILES | Potency | activity change, negative = inhibition
Cc1cc(N2CCOCC2)ccc1Nc1nc(NC2CCCCC2)c2[nH]cnc2n1 | inactive | 
CCC1C(=O)N(C)c2cnc(Nc3ccc(C(=O)NC4CCN(C)CC4)cc3OC)nc2N1C1CCCC1 (stereo not drawn) | inactive | 
CC(C)OC(=O)N1CCC(Oc2ncnc3c2cnn3-c2ccc(S(C)(=O)=O)cc2F)CC1 | inactive | 
O=C(/C=C/c1ccccc1O)O[C@@H]1O[C@H](CO)[C@@H](O)[C@H](O)[C@H]1O | inactive | 
C=C1C(=O)O[C@@H]2[C@H]1CC(=O)[C@H](C)[C@@](O)(C(=O)/C=C/C)[C@H]2OC(=O)C(C)CC (stereo partly drawn) | inactive | 
Clc1ccc(Cn2c(Cc3ccccc3)nc3ccccc32)cc1 | inactive | 
NC(N)=NC(=O)c1cnn(-c2cccc3ncccc23)c1C1CC1 | inactive | 
Cc1nnc(-c2ccc(-c3ccc(C(=O)Nc4ccc(O)c(N5CCN(C)CC5)c4)cc3)c(C)c2)o1 | inactive | 
O=c1[nH]c2ccc(C#CCN3CCC(Cc4ccccc4)CC3)cc2[nH]1 | inactive | 
CC(=O)O[C@@H]1C[C@@]2(C)C(CC[C@]3(C)C2CC=C2C4CC(C)(C)CC[C@]4(C(=O)O)CC[C@]23C)C(C)(C)[C@H]1O (stereo partly drawn) | 7.08 µM (active) | 
O=C(NCCN1CCN(c2cccc3ccc(O)cc23)CC1)c1ccc(F)cc1 | inactive | 
CN(C)c1ccnc2sc3c(=O)n(N4CCCCCC4)cnc3c12 | inactive | 
C=C1CC[C@@H](O)[C@]2(C)C[C@H]3OC(=O)C(=C)[C@H]3CC12 (stereo partly drawn) | inactive | 
COc1cc(C(C)=O)c(OC)c2c1OC(C)(C)C=C2 | inactive | 
CCOC(=O)C1(CCOc2ccccc2)CCN(Cc2ccc(O)c(Cl)c2)CC1 | inactive | 
NS(=O)(=O)c1ccc(NC(=O)Nc2ccc(F)cc2)cc1 | inactive | 
C=C1C(=O)O[C@@H]2/C=C(/C)[C@@H](OC(C)=O)C/C=C(\C)C[C@@H](OC(=O)/C(=C/CO)CO)[C@@H]12 | inactive | 
COC(=O)C[C@H]1C(C)(C)[C@H](OC(=O)c2ccccc2)C2CC3=C4CC(=O)O[C@@H](c5ccoc5)[C@]4(C)CCC3[C@@]1(C)C2=O (stereo partly drawn) | inactive | 
CC1OC(OC2C(O)COC(O[C@@H]3[C@@H](O)[C@@H](O)[C@H](OC4C(OC(=O)[C@]56CCC(C)(C)CC5C5=CCC7[C@@]8(C)C[C@H](O)[C@H](OC9OC(CO)C(O)C(O)C9O)[C@@](C)(CO)C8[C@H](O)C[C@@]7(C)[C@]5(C)CC6)OCC(O)C4O)O[C@H]3C)C2O)C(O)C(O)C1O (stereo partly drawn) |  | 8.24% [at 19.1 µM] (inactive)
CN1CCN(c2ccc(Nc3cc(-c4cccc(-n5ccc6cc(C7CC7)cc(F)c6c5=O)c4CO)cn(C)c3=O)nc2)CC1 | inactive | 

SMILES | Potency | activity change, negative = inhibition
Cc1cn2c(n1)Cc1ccc(Cl)cc1C(c1ccc(N)cc1)=N2 | inactive | 
Cc1cc(F)c(C(=O)Nc2cccc(-c3nncn3C(C)C)n2)cc1-n1cnc(C2CC2)c1 | inactive | 
CNC(C)C(=O)NC(C(=O)N1CCCC1C(=O)Nc1snnc1-c1ccccc1)C1CCCCC1 (stereo not drawn) | inactive | 
CC(C)(F)CC(NC(c1ccc(-c2ccc(S(C)(=O)=O)cc2)cc1)C(F)(F)F)C(=O)NC1(C#N)CC1 (stereo not drawn) | inactive | 
C=C1C(=O)O[C@@H]2/C=C(\CO)CC/C=C(\CO)[C@H](OC(C)=O)C(OC(=O)C(C)CC)C12 (stereo partly drawn) | inactive | 
COc1ccc(OC)c(-c2ccc(NC(=O)c3ccncc3F)cc2)c1 | inactive | 
C=C1CC2OC(=O)C(COC)C2C(OC(=O)/C(C)=C\C)CC2(C)OC1=CC2=O (stereo not drawn) | inactive | 
c1cc(NC2CCNCC2)nc(-c2cnc3ccccn23)c1 | inactive | 
Cc1nc(C(=O)N2CCC[C@H]2Cc2nnc(-c3ccccc3)o2)c(-c2ccccc2F)s1 | inactive | 
O=C(Nc1nc2cc(C(F)(F)F)cc(NC3CC3)n2n1)c1cccnc1 | inactive | 
N#Cc1ccc2ncnc(NCCc3ccccc3)c2c1 | inactive | 
CC(C)c1cc(-c2ccc(F)c3ccccc23)nc(N)n1 | inactive | 
CC(=O)O[C@@H]1C[C@@]23C[C@@]24CC[C@H](O[C@@H]2OC[C@H](O)[C@H](O)[C@H]2O)C(C)(C)[C@@H]4CC[C@H]3[C@]2(C)[C@@H](O)C34O[C@H](C[C@@H](C)[C@@H]3[C@@]12C)[C@@H](C(C)(C)O)O4 | inactive | 
COc1cc2ncnc(Oc3ccc(CC(=O)Nc4cnn(C(C)C)c4)cc3)c2cc1OC | inactive | 
CC(C)(O)C(=O)N1CCN(c2ccc(C(F)(F)F)c(C3=C(c4c[nH]c5ccccc45)C(=O)NC3=O)c2)CC1 | inactive | 
CC(C)n1cnc2c(-c3cnc(N)nc3)nc(N3CCOCC3)nc21 | inactive | 
CCNC(=O)c1noc(-c2cc(Cl)c(O)cc2O)c1-c1ccc(OC)cc1 | inactive | 
CN(c1ccc(NC(=O)Nc2ccccc2)cc1)S(=O)(=O)c1cnn(-c2ccc(F)cc2)c1 | inactive | 
COc1cc(O)cc(/C=C/c2cccc(O)c2)c1 | inactive | 

Test system: Zika virus NS2B-NS3 protease (linked construct)
Experiment: Primary screen NINDS Rhodamine qHTS for Zika virus inhibitors (AID 1347160); also: nearly all actives have a fitted effect of over 55% in size
Conditions: purified NS2B-NS3 protease, Rhodamine110 substrate fluorescence; series mostly up to 57.1 µM
Method in brief: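 Each compound, titrated, sat 15 min with 25 nM linked protease before 1.5 microM Rhodamine110 substrate went in. Fluorescence gain over the next 15 min, in pH 8.0 Tris with Tween 20, gave Hill-fitted curves.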

SMILES | Potency | outcome
Cc1cc(N2CCOCC2)ccc1Nc1nc(NC2CCCCC2)c2[nH]cnc2n1 | inactive | 
CCC1C(=O)N(C)c2cnc(Nc3ccc(C(=O)NC4CCN(C)CC4)cc3OC)nc2N1C1CCCC1 (stereo not drawn) | inactive | 
CC(C)OC(=O)N1CCC(Oc2ncnc3c2cnn3-c2ccc(S(C)(=O)=O)cc2F)CC1 | inactive | 
O=C(/C=C/c1ccccc1O)O[C@@H]1O[C@H](CO)[C@@H](O)[C@H](O)[C@H]1O | inactive | 
C=C1C(=O)O[C@@H]2[C@H]1CC(=O)[C@H](C)[C@@](O)(C(=O)/C=C/C)[C@H]2OC(=O)C(C)CC (stereo partly drawn) | inactive | 
Clc1ccc(Cn2c(Cc3ccccc3)nc3ccccc32)cc1 | inactive | 
NC(N)=NC(=O)c1cnn(-c2cccc3ncccc23)c1C1CC1 | inactive | 
Cc1nnc(-c2ccc(-c3ccc(C(=O)Nc4ccc(O)c(N5CCN(C)CC5)c4)cc3)c(C)c2)o1 | inactive | 
O=c1[nH]c2ccc(C#CCN3CCC(Cc4ccccc4)CC3)cc2[nH]1 | inactive | 
CC(=O)O[C@@H]1C[C@@]2(C)C(CC[C@]3(C)C2CC=C2C4CC(C)(C)CC[C@]4(C(=O)O)CC[C@]23C)C(C)(C)[C@H]1O (stereo partly drawn) | 11.2 µM (active) | 
O=C(NCCN1CCN(c2cccc3ccc(O)cc23)CC1)c1ccc(F)cc1 | inactive | 
CN(C)c1ccnc2sc3c(=O)n(N4CCCCCC4)cnc3c12 | inactive | 
C=C1CC[C@@H](O)[C@]2(C)C[C@H]3OC(=O)C(=C)[C@H]3CC12 (stereo partly drawn) | inactive | 
COc1cc(C(C)=O)c(OC)c2c1OC(C)(C)C=C2 | inactive | 
CCOC(=O)C1(CCOc2ccccc2)CCN(Cc2ccc(O)c(Cl)c2)CC1 | inactive | 
NS(=O)(=O)c1ccc(NC(=O)Nc2ccc(F)cc2)cc1 | inactive | 
C=C1C(=O)O[C@@H]2/C=C(/C)[C@@H](OC(C)=O)C/C=C(\C)C[C@@H](OC(=O)/C(=C/CO)CO)[C@@H]12 | inactive | 
COC(=O)C[C@H]1C(C)(C)[C@H](OC(=O)c2ccccc2)C2CC3=C4CC(=O)O[C@@H](c5ccoc5)[C@]4(C)CCC3[C@@]1(C)C2=O (stereo partly drawn) | inactive | 
CC1OC(OC2C(O)COC(O[C@@H]3[C@@H](O)[C@@H](O)[C@H](OC4C(OC(=O)[C@]56CCC(C)(C)CC5C5=CCC7[C@@]8(C)C[C@H](O)[C@H](OC9OC(CO)C(O)C(O)C9O)[C@@](C)(CO)C8[C@H](O)C[C@@]7(C)[C@]5(C)CC6)OCC(O)C4O)O[C@H]3C)C2O)C(O)C(O)C1O (stereo partly drawn) |  | inactive [at 10.7 µM]
CN1CCN(c2ccc(Nc3cc(-c4cccc(-n5ccc6cc(C7CC7)cc(F)c6c5=O)c4CO)cn(C)c3=O)nc2)CC1 | inactive | 

SMILES | Potency | outcome
Cc1cn2c(n1)Cc1ccc(Cl)cc1C(c1ccc(N)cc1)=N2 | inactive | 
Cc1cc(F)c(C(=O)Nc2cccc(-c3nncn3C(C)C)n2)cc1-n1cnc(C2CC2)c1 | inactive | 
CNC(C)C(=O)NC(C(=O)N1CCCC1C(=O)Nc1snnc1-c1ccccc1)C1CCCCC1 (stereo not drawn) | inactive | 
CC(C)(F)CC(NC(c1ccc(-c2ccc(S(C)(=O)=O)cc2)cc1)C(F)(F)F)C(=O)NC1(C#N)CC1 (stereo not drawn) | inactive | 
C=C1C(=O)O[C@@H]2/C=C(\CO)CC/C=C(\CO)[C@H](OC(C)=O)C(OC(=O)C(C)CC)C12 (stereo partly drawn) | inactive | 
COc1ccc(OC)c(-c2ccc(NC(=O)c3ccncc3F)cc2)c1 | inactive | 
C=C1CC2OC(=O)C(COC)C2C(OC(=O)/C(C)=C\C)CC2(C)OC1=CC2=O (stereo not drawn) | inactive | 
c1cc(NC2CCNCC2)nc(-c2cnc3ccccn23)c1 | inactive | 
Cc1nc(C(=O)N2CCC[C@H]2Cc2nnc(-c3ccccc3)o2)c(-c2ccccc2F)s1 | inactive | 
O=C(Nc1nc2cc(C(F)(F)F)cc(NC3CC3)n2n1)c1cccnc1 | inactive | 
N#Cc1ccc2ncnc(NCCc3ccccc3)c2c1 | inactive | 
CC(C)c1cc(-c2ccc(F)c3ccccc23)nc(N)n1 | inactive | 
CC(=O)O[C@@H]1C[C@@]23C[C@@]24CC[C@H](O[C@@H]2OC[C@H](O)[C@H](O)[C@H]2O)C(C)(C)[C@@H]4CC[C@H]3[C@]2(C)[C@@H](O)C34O[C@H](C[C@@H](C)[C@@H]3[C@@]12C)[C@@H](C(C)(C)O)O4 | inactive | 
COc1cc2ncnc(Oc3ccc(CC(=O)Nc4cnn(C(C)C)c4)cc3)c2cc1OC | inactive | 
CC(C)(O)C(=O)N1CCN(c2ccc(C(F)(F)F)c(C3=C(c4c[nH]c5ccccc45)C(=O)NC3=O)c2)CC1 | inactive | 
CC(C)n1cnc2c(-c3cnc(N)nc3)nc(N3CCOCC3)nc21 | inactive | 
CCNC(=O)c1noc(-c2cc(Cl)c(O)cc2O)c1-c1ccc(OC)cc1 | inactive | 
CN(c1ccc(NC(=O)Nc2ccccc2)cc1)S(=O)(=O)c1cnn(-c2ccc(F)cc2)c1 | inactive | 
COc1cc(O)cc(/C=C/c2cccc(O)c2)c1 | inactive | 
